PI4K2A inh: PI4K2A (human) kinase inhibition; Q9BTU6; purified PI4K2A, ADP-Glo luminescence, 1 h; stronger effect = lower value; activity change, negative = inhibition, % at 76.9 µM; actives 0.13% (n = 420,000); in the data active means activity change below about -50%; inconclusive means mostly about -30% to -49%
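ADP-Glo luminescence measured ADP generated by PI4K2A enzyme (4 ug/mL before mixing) with 1.2 mM PI substrate (pre-mix) and 300 microM ATP (pre-mix). Tris pH7.5 buffer with MgCl2, Triton X-100; 1 h reaction at ambient temperature.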
Tb PGK inh: T. brucei PGK inhibition | P07378 | PGK/GAPDH coupled, Kinase-Glo luminescence, 60 min | Potency, µM (highest dose often 57.5 µM), most hits filed as inhibitors | actives 0.043% (n = 380,000) | AID 602233; further: nearly all actives have a fitted effect of over 60% in size
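Recombinant glycosomal PGK reaction used 1,3-bisphosphoglycerate generated in-well by GAPDH (100nM final) in 100mM TEA pH 7.6, 5mM MgCl2, 0.01% Tween-20. After 60 minutes at room temperature, ATP was read by Kinase-Glo Plus luminescence end-point.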
PI5P4K alpha inh: blocks human PI5P4K alpha kinase activity. P48426. PI5P4Kalpha enzyme, ADP-Glo luminescence, 60 min; stronger effect = lower value. max response, %. actives 1.2% (n = 330,000). AID 652105; active means max response of -50% or lower; inconclusive means between -30% and -50%; inactive means -30% or higher; further: value at the top dose of about 77 µM
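Single end-point luminescence (ADP-Glo) quantified ADP from PI5P4Kalpha turnover; ATP 5 microM final, 1 h at RT, 0.1% CHAPS and 0.28 mM EGTA in HEPES pH 7.4.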
Tb PFK inh-1: inhibitors of T. brucei phosphofructokinase. T. brucei PFK, ADP-Glo luminescence. O15648. Potency, µM (doses to about 57.5 µM), usual class: inhibitors. actives 0.17% (n = 330,000); further: nearly all actives have a fitted effect of over 60% in size
Target sequence (O15648 whole entry, looked up): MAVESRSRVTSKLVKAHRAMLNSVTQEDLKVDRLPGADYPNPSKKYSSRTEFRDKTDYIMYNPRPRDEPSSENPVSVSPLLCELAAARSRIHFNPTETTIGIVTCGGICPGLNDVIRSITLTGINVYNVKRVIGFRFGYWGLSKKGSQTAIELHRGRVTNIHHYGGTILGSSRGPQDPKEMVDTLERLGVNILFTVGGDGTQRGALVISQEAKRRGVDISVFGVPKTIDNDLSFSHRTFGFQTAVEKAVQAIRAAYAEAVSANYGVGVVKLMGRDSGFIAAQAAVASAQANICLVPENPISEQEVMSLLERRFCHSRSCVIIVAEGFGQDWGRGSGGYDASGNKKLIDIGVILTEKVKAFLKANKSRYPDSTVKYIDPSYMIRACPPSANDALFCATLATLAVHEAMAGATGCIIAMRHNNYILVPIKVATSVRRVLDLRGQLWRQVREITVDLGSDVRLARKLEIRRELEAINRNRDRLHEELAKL
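ADP-Glo luminescence quantified ADP after 45 min at room temperature, with 1.25 nM T. brucei PFK, 0.1 mM ATP and 0.5 mM fructose-6-phosphate in pH 8.0 TEA buffer. qHTS titrations up to 57 µM; curves classified by quality.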
Pin1 inh: human Pin1 inhibition; Q13526; Pin1 FP peptide displacement, HiFluor488, 10 min; Potency, µM (top dose mostly 115 µM), actives largely listed as inhibitors; actives 0.009% (n = 390,000); AID 504891; active means well fitted inhibition curve with a large enough effect in the polarisation, with a control signal flat, not every such curve was filed as active; inconclusive means small, poorly fitted or top-dose-only effect, or effect the other way, or a change in a side signal; inactive means no such curve, though single readings can be large or run the other way; the % refers to the polarisation
Target sequence (Q13526 whole entry, looked up): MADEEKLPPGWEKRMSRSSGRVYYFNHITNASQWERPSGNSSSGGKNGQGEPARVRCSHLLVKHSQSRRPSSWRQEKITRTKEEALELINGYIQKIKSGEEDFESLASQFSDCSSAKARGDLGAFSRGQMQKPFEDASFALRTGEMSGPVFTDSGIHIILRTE
TbPFK ATP: inhibits T. brucei PFK measured by ATP depletion; Tb PFK enzyme, ATP depletion, Kinase-Glo Plus luminescence; actives 47% (n = 1,100); shares compounds with Tb PFK inh-1; Potency, µM (doses to about 57.5 µM); calls by dose curve; further: nearly all actives have a fitted effect of over 60% in size
Tb PFK inh-2: T. brucei PFK enzyme inhibition, hit validation; actives 41% (n = 1,100); shares compounds with Tb PFK inh-1; Potency, µM (top dose mostly 57.5 µM), most hits filed as inhibitors; AID 504637; purified T. brucei PFK, ADP-Glo luminescence, 45 min; further: nearly all actives have a fitted effect of over 60% in size
Of the large screens only hits and unclear results are named; the others gave an inactive call (follow-up assays come after a bar, where shown). Many of the other results were omitted from the sample, so hits are more common in it than they were. Unless noted, the call rests on the fitted dose curve; in most records, active means well fitted curve in the direction sought with a large enough effect; inconclusive means small, poorly fitted or top-dose-only effect, or another doubt; inactive means no such curve, though single readings can be large; an effect the other way counts as inactive or inconclusive.

Cc1sc2ncnc(SCC(=O)Nc3ccc(S(=O)(=O)N4CCOCC4)cc3)c2c1C	Pin1 inh inconclusive
O=C1CC=C2C3CC4N(CCC45c4cc(O)c(O)cc4N1C25)CC3=CCBr (stereo unspecified)	Tb PGK inh inconclusive, PI5P4K alpha inh -70, Pin1 inh inconclusive (no result: Tb PFK inh-1)
CCOC(=O)c1c(-c2ccc(C)o2)csc1NC(=O)COC(=O)c1ccc(NC(N)=O)cc1	PI5P4K alpha inh inconclusive, Tb PFK inh-1 2.1µM | TbPFK ATP inconclusive | Tb PFK inh-2 inactive
O=C(C(Cc1ccccc1)NS(=O)(=O)c1cccc2nsnc12)N1CCC2(CC1)OCCO2 (stereo unspecified)	none
CCOc1ccc(NC(=O)Cn2cc(C(=O)c3ccccc3)c3ccccc32)cc1	none (no result: PI5P4K alpha inh, Tb PFK inh-1)
O=C1NC(=O)N(c2ccccc2F)C(=O)/C1=C/c1ccc(Oc2ccc([N+](=O)[O-])cn2)cc1	PI5P4K alpha inh -52
N#CC(C#N)=NNc1ccc(S(N)(=O)=O)cc1	Tb PGK inh inconclusive, PI5P4K alpha inh -107 (no result: Pin1 inh)
N=c1n(CCO)c2ccccc2n1CCOc1ccccc1	Tb PFK inh-1 24µM | TbPFK ATP 13µM | Tb PFK inh-2 21µM
Cc1ccc(OCC(=O)Nc2ccc(Cl)cc2C(=O)c2ccccc2)cc1C	none (no result: PI5P4K alpha inh, Tb PFK inh-1)
CCOC(=O)COc1ccc2c(c1)c(C(C)=O)c(C)n2Cc1ccccc1	none
O=C1CC(c2ccc(F)cc2)c2c(c3ccccc3oc2=O)O1 (stereo unspecified)	none (no result: Tb PGK inh, PI5P4K alpha inh, Tb PFK inh-1)
O=C(Nn1cnnc1)c1ccc(Cl)c([N+](=O)[O-])c1	Tb PFK inh-1 inconclusive | TbPFK ATP inactive | Tb PFK inh-2 inconclusive
C[C@]12CC[C@@H]3c4ccc(OC(=O)N(CCCl)CCCl)cc4CC[C@H]3[C@@H]1CC[C@@H]2O	none (no result: Tb PGK inh, PI5P4K alpha inh, Tb PFK inh-1, Pin1 inh)
CCN(CCO)CCn1c(Cc2ccccc2)nc2c1c(=O)n(C)c(=O)n2C	none (no result: Tb PGK inh, PI5P4K alpha inh, Tb PFK inh-1, Pin1 inh)
COc1cc([N+](=O)[O-])c2ncccc2c1[N+](=O)[O-]	none (no result: Tb PGK inh, Tb PFK inh-1, Pin1 inh)
COc1cc(/C=C/c2[nH]c(=O)[nH]c(=O)c2[N+](=O)[O-])cc([N+](=O)[O-])c1O	PI5P4K alpha inh -84, Tb PFK inh-1 inconclusive, Pin1 inh inconclusive (no result: Tb PGK inh) | TbPFK ATP inactive | Tb PFK inh-2 inconclusive
CCN1CC(CNC(=O)c2ccc3nc(Cc4cccc(Cl)c4)oc3c2)CC1=O (stereo unspecified)	Tb PFK inh-1 inconclusive | TbPFK ATP inconclusive | Tb PFK inh-2 15µM
O=C(Nc1ccon1)c1cccn(Cc2cccc([N+](=O)[O-])c2)c1=O	none (no result: PI5P4K alpha inh, Tb PFK inh-1)
CC(C)(C)NCC(O)c1cc(Cl)c(N)c(C(F)(F)F)c1 (stereo unspecified)	none (no result: Tb PGK inh, PI5P4K alpha inh, Tb PFK inh-1, Pin1 inh)
Cn1c(=O)n(C)c2cc(CNCCc3ccc(F)cc3)ccc21	none (no result: PI5P4K alpha inh, Tb PFK inh-1)
CCOC(=O)Cn1c(=N)n(CCOc2cccc(C)c2)c2ccccc21	Tb PFK inh-1 13µM | TbPFK ATP 11µM | Tb PFK inh-2 13µM
Cc1cc(CSc2ccccc2)ccc1NC(=O)COc1ccccc1	Tb PFK inh-1 inconclusive | TbPFK ATP inconclusive | Tb PFK inh-2 inconclusive
O=C1CC=C2C3CC4N(CCC45c4ccccc4N1C25)CC3=CCO (stereo unspecified)	none (no result: Tb PFK inh-1)
OCCOc1ccccc1	none
CC(NC(=O)OC1CC2CCC1(C)C2(C)C)P(=O)(Oc1ccccc1)Oc1ccccc1 (stereo unspecified)	none (no result: Tb PGK inh, PI5P4K alpha inh, Tb PFK inh-1, Pin1 inh)
CC[C@H]1C[C@H]2[C@@H]3CCC4=CC(=O)CC[C@@H]4[C@H]3CC[C@]2(C)[C@H]1O	none (no result: Tb PGK inh, PI5P4K alpha inh, Tb PFK inh-1, Pin1 inh)
O=S(=O)(Nc1ccccc1)c1cccc2nsnc12	PI5P4K alpha inh inconclusive, Tb PFK inh-1 inconclusive | TbPFK ATP inconclusive | Tb PFK inh-2 inconclusive
NC1CCc2cc(O)c(O)cc2C1 (stereo unspecified)	Tb PFK inh-1 6.7µM | TbPFK ATP 2.7µM | Tb PFK inh-2 2.7µM
COc1ccc(C=O)cc1O	none
Clc1ccc(Cn2cc(Br)cn2)cc1Cl	Tb PFK inh-1 24µM (no result: PI5P4K alpha inh) | TbPFK ATP 6µM | Tb PFK inh-2 12µM
Cc1nc2c(C(=O)N3CCC4(CC3)OCCO4)cnn2c(C)c1Cc1cccc(Cl)c1	none
C[C@]12CC[C@@H]3c4cc(O)c(O)cc4CC[C@H]3[C@@H]1CC[C@@H]2O	PI5P4K alpha inh -62, Tb PFK inh-1 inconclusive | TbPFK ATP 3.4µM | Tb PFK inh-2 4.8µM
COc1ccc(OC)c2c1C(=O)C(Cl)=C(Cl)C2=O	PI5P4K alpha inh -102, Tb PFK inh-1 1.2µM, Pin1 inh inconclusive | TbPFK ATP 0.34µM | Tb PFK inh-2 0.67µM
C[C@]12CC[C@@H]3c4ccc(O)c(O)c4CC[C@H]3[C@@H]1CC[C@@H]2O	PI5P4K alpha inh -74, Tb PFK inh-1 13µM | TbPFK ATP 7.6µM | Tb PFK inh-2 13µM
COC(=O)Oc1nsnc1N1CCOCC1	Tb PFK inh-1 27µM, Pin1 inh inconclusive (no result: PI5P4K alpha inh) | TbPFK ATP inconclusive | Tb PFK inh-2 inconclusive
O=C(Nc1ccc(OC(F)(F)F)cc1)C1CCN(S(=O)(=O)c2cccs2)CC1	Pin1 inh inconclusive (no result: PI5P4K alpha inh, Tb PFK inh-1)
CC(=O)N1CCN(c2ccc(N=Cc3c(O)n(Cc4ccccc4)c(=O)[nH]c3=O)cc2)CC1	Pin1 inh inconclusive
